# Values without a mark were called inactive.
# Assays:
# Experiment in all cases: log2 ratio of Biotin-Ahx-Ub-VS probe labelling (fragment/DMSO); higher = less target engagement (more negative = stronger competition), active = hit call of the paper (q ≤ 0.05, log2 ratio ≤ -1)
# Conditions in all cases: compound concentration: 200 uM; treatment time: 3 h
# [1] = target: T1, OTUD6B (UniProt Q8N6M0)
# T1 sequence (whole entry): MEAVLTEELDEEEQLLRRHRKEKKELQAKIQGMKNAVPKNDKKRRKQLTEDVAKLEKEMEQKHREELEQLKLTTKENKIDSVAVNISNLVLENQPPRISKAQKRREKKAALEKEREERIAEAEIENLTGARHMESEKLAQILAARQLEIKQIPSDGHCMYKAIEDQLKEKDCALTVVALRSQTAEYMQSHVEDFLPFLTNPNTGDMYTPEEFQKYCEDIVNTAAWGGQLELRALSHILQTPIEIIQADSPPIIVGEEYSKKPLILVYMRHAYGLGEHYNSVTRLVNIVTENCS
# Procedure, shortened: (§1)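 Values give the average log2 ratio of fragment to vehicle, assessed by unpaired t-test on global-median-normalised Spectronaut label-free quantities. Proteins needed ≥2 unique peptides. HEK293T lysate (495 µg per sample) was treated in triplicate with fragment at 200 µM or vehicle for 3 h and then with Biotin-Ahx-Ub-VS at 0.5 µM final for 1 h. Labelled DUBs were NeutrAvidin-enriched, digested and run by diaPASEF LC-MS/MS.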
# [2] = target: T2, OTUD7B (UniProt Q6GQQ9)
# T2 sequence (whole entry): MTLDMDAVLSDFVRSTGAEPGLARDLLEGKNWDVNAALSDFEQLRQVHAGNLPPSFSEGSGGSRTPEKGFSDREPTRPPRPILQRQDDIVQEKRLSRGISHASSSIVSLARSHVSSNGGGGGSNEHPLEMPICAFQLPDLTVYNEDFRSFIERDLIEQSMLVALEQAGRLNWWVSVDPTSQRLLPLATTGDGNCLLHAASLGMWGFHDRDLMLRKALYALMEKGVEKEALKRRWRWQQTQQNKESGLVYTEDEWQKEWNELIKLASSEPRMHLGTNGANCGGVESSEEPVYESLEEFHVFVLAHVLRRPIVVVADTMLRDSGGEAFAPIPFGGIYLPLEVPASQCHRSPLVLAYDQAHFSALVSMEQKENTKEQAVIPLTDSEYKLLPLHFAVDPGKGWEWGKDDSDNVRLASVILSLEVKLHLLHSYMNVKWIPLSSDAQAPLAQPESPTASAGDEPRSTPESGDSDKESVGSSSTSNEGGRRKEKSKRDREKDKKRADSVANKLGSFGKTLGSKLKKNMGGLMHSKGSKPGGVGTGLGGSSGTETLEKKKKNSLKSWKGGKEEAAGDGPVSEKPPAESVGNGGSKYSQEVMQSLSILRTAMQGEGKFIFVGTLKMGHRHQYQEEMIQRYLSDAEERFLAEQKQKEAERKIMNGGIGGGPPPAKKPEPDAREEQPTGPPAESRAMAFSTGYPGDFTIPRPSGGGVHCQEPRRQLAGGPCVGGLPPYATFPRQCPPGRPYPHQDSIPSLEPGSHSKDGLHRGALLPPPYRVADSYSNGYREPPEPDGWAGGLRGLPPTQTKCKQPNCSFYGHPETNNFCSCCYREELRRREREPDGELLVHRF
# Procedure, shortened: as §1
# [3] = target: PRPF8 (UniProt Q6P2Q9)
# Procedure, shortened: as §1
# [4] = target: T3, PSMD7 (UniProt P51665)
# T3 sequence (whole entry): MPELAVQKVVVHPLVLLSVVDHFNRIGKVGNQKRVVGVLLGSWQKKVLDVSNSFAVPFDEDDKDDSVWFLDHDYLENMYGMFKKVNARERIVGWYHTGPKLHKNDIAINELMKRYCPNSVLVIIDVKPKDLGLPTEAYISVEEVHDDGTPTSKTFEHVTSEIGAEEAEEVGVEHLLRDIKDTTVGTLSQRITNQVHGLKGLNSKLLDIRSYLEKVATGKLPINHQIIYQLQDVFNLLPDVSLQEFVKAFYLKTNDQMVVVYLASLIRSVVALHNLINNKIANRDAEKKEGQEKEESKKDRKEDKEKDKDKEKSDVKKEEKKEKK
# Procedure, shortened: as §1
# [5] = target: UCHL1 (UniProt P09936)
# Procedure, shortened: as §1
# [6] = target: T4, UCHL3 (UniProt P15374)
# T4 sequence (whole entry): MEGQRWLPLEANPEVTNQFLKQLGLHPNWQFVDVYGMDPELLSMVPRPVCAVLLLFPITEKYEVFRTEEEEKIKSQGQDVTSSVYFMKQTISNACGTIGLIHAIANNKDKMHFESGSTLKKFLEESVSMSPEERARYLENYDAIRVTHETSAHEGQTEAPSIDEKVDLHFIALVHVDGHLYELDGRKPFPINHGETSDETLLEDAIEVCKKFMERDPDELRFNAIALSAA
# Procedure, shortened: as §1
# [7] = target: T5, UCHL5 (UniProt Q9Y5K5)
# T5 sequence (whole entry): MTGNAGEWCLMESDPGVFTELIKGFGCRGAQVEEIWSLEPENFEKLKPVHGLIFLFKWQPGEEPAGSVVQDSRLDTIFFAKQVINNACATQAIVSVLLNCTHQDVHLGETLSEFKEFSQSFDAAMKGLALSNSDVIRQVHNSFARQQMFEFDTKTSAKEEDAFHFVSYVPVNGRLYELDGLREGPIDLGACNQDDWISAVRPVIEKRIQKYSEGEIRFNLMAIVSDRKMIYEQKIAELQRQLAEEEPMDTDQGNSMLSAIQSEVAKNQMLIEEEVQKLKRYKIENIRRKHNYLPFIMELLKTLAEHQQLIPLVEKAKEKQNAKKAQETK
# Procedure, shortened: as §1
# [8] = target: USP10 (UniProt Q14694)
# Procedure, shortened: as §1
# [9] = target: T6, USP15 (UniProt Q9Y4E8)
# T6 sequence (whole entry): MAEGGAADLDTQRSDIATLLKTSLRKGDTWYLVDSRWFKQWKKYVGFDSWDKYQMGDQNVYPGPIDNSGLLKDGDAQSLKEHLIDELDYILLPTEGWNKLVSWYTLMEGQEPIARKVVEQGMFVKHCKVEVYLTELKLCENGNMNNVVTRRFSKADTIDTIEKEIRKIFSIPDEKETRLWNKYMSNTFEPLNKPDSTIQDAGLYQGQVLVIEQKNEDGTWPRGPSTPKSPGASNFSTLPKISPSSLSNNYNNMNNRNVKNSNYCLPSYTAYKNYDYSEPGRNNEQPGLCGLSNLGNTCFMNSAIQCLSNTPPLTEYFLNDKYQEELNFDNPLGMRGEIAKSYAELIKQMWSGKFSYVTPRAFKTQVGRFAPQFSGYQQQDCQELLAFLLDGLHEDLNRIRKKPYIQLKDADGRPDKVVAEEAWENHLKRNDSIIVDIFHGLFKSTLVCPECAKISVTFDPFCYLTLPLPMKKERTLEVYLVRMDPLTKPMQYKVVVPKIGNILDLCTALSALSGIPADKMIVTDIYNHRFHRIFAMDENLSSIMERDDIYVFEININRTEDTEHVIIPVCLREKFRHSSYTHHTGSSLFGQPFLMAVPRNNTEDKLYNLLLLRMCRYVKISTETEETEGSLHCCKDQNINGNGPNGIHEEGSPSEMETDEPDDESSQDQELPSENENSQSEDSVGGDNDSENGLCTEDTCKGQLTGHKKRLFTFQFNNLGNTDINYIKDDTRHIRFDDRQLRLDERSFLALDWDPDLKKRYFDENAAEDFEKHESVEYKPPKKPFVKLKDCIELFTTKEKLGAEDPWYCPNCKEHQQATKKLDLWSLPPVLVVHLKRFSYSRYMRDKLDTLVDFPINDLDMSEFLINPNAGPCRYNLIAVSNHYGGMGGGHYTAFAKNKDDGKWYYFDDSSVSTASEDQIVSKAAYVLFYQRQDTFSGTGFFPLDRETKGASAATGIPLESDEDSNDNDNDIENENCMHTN
# Procedure, shortened: as §1
# [10] = target: USP16 (UniProt Q9Y5T5)
# Procedure, shortened: as §1
# Chain of UCHL1 (P09936 whole entry, looked up): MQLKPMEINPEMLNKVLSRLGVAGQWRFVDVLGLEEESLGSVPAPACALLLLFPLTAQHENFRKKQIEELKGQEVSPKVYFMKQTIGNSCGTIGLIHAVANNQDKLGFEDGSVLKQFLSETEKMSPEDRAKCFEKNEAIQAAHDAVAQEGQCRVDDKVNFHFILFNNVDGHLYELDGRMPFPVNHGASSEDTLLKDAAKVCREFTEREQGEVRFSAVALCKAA
# Chain of USP16 (Q9Y5T5 whole entry, looked up): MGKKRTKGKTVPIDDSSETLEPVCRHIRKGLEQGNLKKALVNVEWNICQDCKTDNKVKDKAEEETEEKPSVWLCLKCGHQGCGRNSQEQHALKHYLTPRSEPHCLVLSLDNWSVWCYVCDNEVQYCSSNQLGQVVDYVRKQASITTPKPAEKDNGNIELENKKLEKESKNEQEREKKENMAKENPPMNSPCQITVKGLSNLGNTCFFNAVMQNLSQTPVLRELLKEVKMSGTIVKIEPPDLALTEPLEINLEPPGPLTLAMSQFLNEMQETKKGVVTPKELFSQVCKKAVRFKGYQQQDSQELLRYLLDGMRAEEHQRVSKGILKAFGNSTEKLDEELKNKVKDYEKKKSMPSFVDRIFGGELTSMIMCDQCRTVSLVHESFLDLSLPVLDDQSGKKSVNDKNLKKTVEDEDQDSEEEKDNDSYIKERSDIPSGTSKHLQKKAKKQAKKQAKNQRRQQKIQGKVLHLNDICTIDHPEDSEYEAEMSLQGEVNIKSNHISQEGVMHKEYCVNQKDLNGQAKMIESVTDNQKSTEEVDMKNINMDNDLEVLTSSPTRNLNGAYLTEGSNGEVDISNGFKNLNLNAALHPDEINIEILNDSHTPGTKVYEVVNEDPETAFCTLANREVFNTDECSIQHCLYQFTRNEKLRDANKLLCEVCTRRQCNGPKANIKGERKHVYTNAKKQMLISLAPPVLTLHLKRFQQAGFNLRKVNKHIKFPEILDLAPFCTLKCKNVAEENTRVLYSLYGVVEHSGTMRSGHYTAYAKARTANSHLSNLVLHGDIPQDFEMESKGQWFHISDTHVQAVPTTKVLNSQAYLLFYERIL
# Chain of USP10 (Q14694 whole entry): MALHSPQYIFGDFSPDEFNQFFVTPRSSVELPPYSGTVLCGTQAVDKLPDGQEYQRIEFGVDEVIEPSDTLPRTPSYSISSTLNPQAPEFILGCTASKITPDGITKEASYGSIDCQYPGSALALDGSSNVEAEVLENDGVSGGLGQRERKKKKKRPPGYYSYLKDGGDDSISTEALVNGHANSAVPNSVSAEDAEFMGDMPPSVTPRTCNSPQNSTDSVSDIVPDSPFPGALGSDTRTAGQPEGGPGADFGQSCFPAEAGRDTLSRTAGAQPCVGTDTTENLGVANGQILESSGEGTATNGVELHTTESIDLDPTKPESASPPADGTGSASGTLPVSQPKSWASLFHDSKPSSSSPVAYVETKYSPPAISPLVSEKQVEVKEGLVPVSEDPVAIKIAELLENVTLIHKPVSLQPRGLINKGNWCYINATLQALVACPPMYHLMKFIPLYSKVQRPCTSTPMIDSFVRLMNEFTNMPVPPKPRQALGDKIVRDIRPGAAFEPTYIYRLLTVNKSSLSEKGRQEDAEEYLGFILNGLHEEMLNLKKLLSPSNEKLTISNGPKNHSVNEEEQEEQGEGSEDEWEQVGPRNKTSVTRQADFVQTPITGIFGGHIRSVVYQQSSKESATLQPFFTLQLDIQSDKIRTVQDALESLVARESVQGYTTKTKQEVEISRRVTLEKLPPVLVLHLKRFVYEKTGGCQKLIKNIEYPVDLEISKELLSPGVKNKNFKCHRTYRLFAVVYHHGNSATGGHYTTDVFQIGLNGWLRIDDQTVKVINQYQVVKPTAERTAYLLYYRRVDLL
structure (smiles),measurement,setting,value
NC(=O)C1CCCCN1C(=O)CCl (stereo not given),log2 ratio of Biotin-Ahx-Ub-VS probe labelling,[1],-0.175
same,log2 ratio of Biotin-Ahx-Ub-VS probe labelling,[2],-1.65 (active)
same,log2 ratio of Biotin-Ahx-Ub-VS probe labelling,[3],-0.153
same,log2 ratio of Biotin-Ahx-Ub-VS probe labelling,[4],-0.146
same,log2 ratio of Biotin-Ahx-Ub-VS probe labelling,[5],-1.52 (active)
same,log2 ratio of Biotin-Ahx-Ub-VS probe labelling,[6],0.215
same,log2 ratio of Biotin-Ahx-Ub-VS probe labelling,[7],-0.42
same,log2 ratio of Biotin-Ahx-Ub-VS probe labelling,[8],-0.0331
same,log2 ratio of Biotin-Ahx-Ub-VS probe labelling,[9],-0.0982
same,log2 ratio of Biotin-Ahx-Ub-VS probe labelling,[10],0.0843

# — the supplement of paper PMC11732987, “Enantioselective OTUD7B fragment discovery through chemoproteomics screening and high-throughput optimisation” (Communications Chemistry, 2025)
